G9a block: G9a (human) methyltransferase inhibition | actives 8.8% (n = 350,000) | Potency, µM (highest dose often 102 µM), inactives show at the top dose activity, negative = inhibition, usual class: inhibitors | AID 504332 | G9a H3K9 monomethylation, AlphaScreen, 2 h; note: potency is the fitted concentration of half-maximal effect; % is set by controls: 0 for no effect and ±100 for the full control effect; nearly all actives have a fitted effect of over 75% in size
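Step 1: enzyme (final 20 nM) with compound, 15 min RT. Step 2: substrate peptide 500 nM and SAM 20 uM, 2 h RT. Step 3: anti-H3K9me1 antibody and AlphaScreen beads, 10 min, then plate read.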
HP1b chromo inh: HP1-beta chromodomain-methylated histone interaction inhibition. P83916. AlphaScreen HP1-beta / biotin-H3K9me3 peptide binding. Potency, µM (doses to about 114 µM), inactives show at the highest dose activity change, negative = inhibition, usual class: inhibitors. actives 0.56% (n = 390,000). AID 540317; note: potency is the fitted concentration of half-maximal effect; nearly all actives have a fitted effect of over 70% in size
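Compound inhibition of the preformed complex between 50 nM HP1-beta and 50 nM biotinylated H3K9me3 peptide was read by AlphaScreen. Buffer was PBS pH 7.4 with 0.01% Tween-20. Incubations ran 30 min at room temperature, with 10 ug/mL donor/acceptor beads.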
L3MBTL1 block: inhibitors of human L3MBTL1; Potency, µM (top dose mostly 57.1 µM), for inactives: top-dose activity, negative = inhibition, most hits filed as inhibitors; actives 0.66% (n = 230,000); AID 485360; AlphaScreen L3MBTL1–H3K9me1 peptide binding; note: potency is the fitted concentration of half-maximal effect; % is set by controls: 0 for no effect and ±100 for the full control effect; nearly all actives have a fitted effect of over 60% in size
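First, the protein-peptide complex forms for 30 min at room temperature (L3MBTL1 50 nM, biotinylated H3K9me1 peptide 75 nM). Next, compounds are pin-transferred and incubated 30 min. Finally, AlphaScreen beads are added and read after 30 min.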
PI5P4Ka inh: blocks human PI5P4K alpha kinase activity. PI5P4Kalpha enzyme, ADP-Glo luminescence, 60 min; hits give low values. actives 1.2% (n = 330,000). max response, %. AID 652105; active = max response of -50% or lower; inconclusive = between -30% and -50%; inactive = -30% or higher; note: value at the top dose of about 77 µM; % is set by controls: 0 for no effect and ±100 for the full control effect
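qHTS, 1536-well: enzyme/substrate mix, compound by pin tool, 5 microM ATP final; RT 60 min; ADP-Glo reagents 1 (45 min) then 2 (30 min); luminescence.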
JMJD2A Tudor: inhibitors of human JMJD2A Tudor domain | actives 4.4% (n = 390,000) | O75164 | AlphaScreen JMJD2A-Tudor / H3K4me3 peptide binding | Potency, µM (top dose mostly 114 µM), for the others: at the top dose activity change, negative = inhibition, most hits filed as inhibitors; note: potency is the fitted concentration of half-maximal effect; % is set by controls: 0 for no effect and ±100 for the full control effect; nearly all actives have a fitted effect of over 50% in size
BAZ2B block: BAZ2B (human) inhibition; Q9UIF8; AlphaScreen BAZ2B-H3K14Ac peptide displacement; Potency, µM (doses to about 114 µM), inactives show at the highest dose activity change, negative = inhibition, most hits filed as inhibitors; actives 4.4% (n = 360,000); AID 504333; note: potency is the fitted concentration of half-maximal effect; % is set by controls: 0 for no effect and ±100 for the full control effect; nearly all actives have a fitted effect of over 60% in size
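Multi-concentration screen (max 110 uM) measuring displacement of acetylated histone H3 peptide from BAZ2B by AlphaScreen, using 50 nM protein, 50 nM peptide and 10 ug/mL streptavidin donor plus Ni-chelate acceptor beads.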
Active calls of the source: *; ? = inconclusive; · = no result shown; [ ] = another dose, or the depositor's remark. An excerpt weighted towards active compounds, which were near 11% of everything screened. Unless noted, calls come from the whole dose curve; as a rule, active = well fitted inhibition curve with a large enough effect; inconclusive = small, poorly fitted or top-dose-only effect; inactive = no such curve, though single readings can be large or run the other way.

SMILES	G9a block	HP1b chromo inh	L3MBTL1 block	PI5P4Ka inh	JMJD2A Tudor	BAZ2B block
CCn1c(=O)cc(OCC(=O)Nc2cc(OC)c(OC)c(OC)c2)c2ccccc21	-37%[59 µM]	21%	·	·	-18%	-19%
CCCCNC(=O)NNc1nc(Cl)cc(C)c1C#N	32µM*	36%	-16%	1	7%	-5%
CCC(C)n1ncn(-c2ccc(N3CCN(c4ccc(O)cc4)CC3)cc2)c1=O (stereo not given)	7.9µM*	?	-1%	-11	89µM*	-32%
COc1ccc(-n2c(C)cc(C(=O)Cn3nc(C(=O)O)c4ccccc4c3=O)c2C)cc1	?	-21%	-10%	-1	-25%	-28%
CCN(C(=O)Cn1c(=O)n(CC2CCC(C(=O)NC)CC2)c(=O)c2sccc21)c1ccccc1 (stereo not given)	9%[59 µM]	32%	·	·	-12%	-2%
CCC(=O)/C=C1\Sc2ccc(OC)cc2N1CC	50µM*	26%	-12%	·	-15%	2%
COc1ccc(N2CCN(C(=O)Nc3cccc(C(F)(F)F)c3)CC2)cc1	13µM*	-11%	·	1	?	?
COCCN1CCc2[nH]c(=S)[nH]c(=O)c2C1	32µM*	25%	5%	3	-2%	?
COCc1cc(C)n(CC(=O)Nc2ccc(NC(C)=O)cc2)c(=O)c1C#N	-25%[59 µM]	15%	·	·	-4%	-6%
O=C1CC(C(F)(F)C(F)(F)C(F)(F)C(F)F)=Nc2ccccc2N1	12%	13%	8%	·	7%	6%
CC(OC(=O)c1ccc([N+](=O)[O-])o1)C(=O)Nc1nc(-c2ccc(F)c(F)c2)cs1 (stereo not given)	28µM*	-19%	-19%	-9	?	?
CC(C)Nc1cccc(S(=O)(=O)N2CCCN(S(=O)(=O)c3ccc4c(c3)OCCO4)CC2)c1	·	·	·	·	-30%	·
O=C(NC1CCCC1)c1ncn[nH]1	20%[59 µM]	45%	?	1	32µM*	45µM*
Cc1ccc(Cl)cc1N1CCN(S(=O)(=O)c2ccc3c(c2)CCN3C(=O)C2CCC2)CC1	-5%[59 µM]	45%	·	·	-6%	·
COc1ccccc1CN1CC[C@@]2(CCCN(S(=O)(=O)c3ccccc3)C2)C1	-4%[12.7 µM]	·	·	·	·	·
COc1ccc(N2CCN(CC(O)COc3ccccc3[N+](=O)[O-])CC2)cc1 (stereo not given)	?	?	-4%	-1	28µM*	?
CN1CCN(C2=C(NS(=O)(=O)c3ccccc3)C(=O)c3ccccc3C2=O)CC1	28µM*	1%	·	4	-16%	?
CC(=O)Nc1ccc(/C(C)=N/NC(=O)c2ccc(F)cc2)cc1	8%	-7%	6%	1	89µM*	3%
CCCCCC(=O)/C=C/C=C\C/C=C\C/C=C\CCCC(=O)O	25%[59 µM]	·	·	·	·	·
N#CCOC(=O)c1sccc1-n1cccc1	5%[59 µM]	5%	-4%	-6	-8%	-6%
COc1ccc(/C=C/c2ccc(=O)n(Cc3ccccc3)n2)cc1	16%	50%	32%	-51*	?	38%
CCCCN(CCCNC(=O)c1cc(Nc2ccc(OC)cc2OC)nc2ccccc12)Cc1ccccc1	10µM*	-20%	·	·	?	·
COc1cccc(NC(=S)NNC(=O)Cn2nc(C(F)(F)F)cc2C)c1	11µM*	24%	-11%	-7	1%	-6%
O=C(COC(=O)c1ncc(Cl)c(Cl)c1Cl)NC1CCCCCC1	40µM*	19%	3%	7	-3%	23%
N#Cc1c(Cl)cccc1Oc1ccc([S+](=O)([O-])N2CCN([S+](=O)([O-])c3c(F)cccc3F)CC2)cc1	·	·	·	·	-24%	·
Cc1ccccc1NC(=O)Cn1nnc2sc3c(c2c1=O)CC(C)(C)OC3	24%	-3%	-2%	1	-16%	-4%
